“And” between values parts separate entries of the source, which are not always exact repeats. Identical values can stand only once. Records with an inconclusive call do not appear. Entries that show only a call come without a potency. Some structures have more than one record in an assay (separate samples or runs), and their calls can disagree. The source made the active and inactive calls. Unless noted, calls follow the shape of the full dose curve.
Key:
[1] = Nuclear factor erythroid 2-related factor 2/antioxidant responsive element (Nrf2/ARE) small molecule agonists: qHTS cell viability counter screen in human keratinocytes (AID 1919968; active = well fitted cell-killing curve with a large enough effect in the repeat runs; also: nearly all actives have a fitted effect of over 55% in size; also: potency is read from the fitted curve at half-maximal effect)
Outline: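 Cytotoxicity was multiplexed with the Nrf2/ARE luciferase assay in the same wells. Stably transfected HaCaT keratinocytes were treated with test compounds for 23 h at 37 C. Cell viability was then measured by CellTiter-Fluor fluorescence.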

[2] = Nuclear factor erythroid 2-related factor 2/antioxidant responsive element (Nrf2/ARE) small molecule agonists: luciferase reporter gene qHTS assay in human keratinocytes (AID 1919969); also: nearly all actives have a fitted effect of over 35% in size; also: potency is read from the fitted curve at half-maximal effect
[3] = molecular target: Gonadotropin-releasing hormone receptor (Homo sapiens) (UniProt P30968); experiment: Human gonadotropin-releasing hormone receptor (GnRHR) small molecule agonists, calcium flux assay in GnRHR-HEK293 cells (AID 1920063); also: nearly all actives have a fitted effect of over 35% in size
Outline: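 Agonist activity was measured as intracellular calcium flux in HEK293 cells engineered to stably express human GnRHR. After dye loading for 1 hour at 37 C, compounds in DMSO were added and fluorescence was followed for 3 minutes.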

[4] = G protein-coupled receptor (GPCR) small molecule agonists, calcium flux assay: HEK293 wild type cell line counter screen (AID 1920065)
Outline: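 Seed cells, incubate 18 h (37 C, 5% CO2); add calcium dye, 1 h at 37 C; pin-transfer compounds, ATP control or DMSO; read fluorescence 480/540 nm each second for 3 min.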

[5] = p53 small molecule agonists, cell-based qHTS assay with human liver microsomes (AID 1963577)
Outline: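 Fluorescence of the beta-lactamase reporter in p53RE-bla cells, detected with LiveBLAzer substrate (2 h, room temperature, dark), served as the read-out after 16 h compound exposure at 37 C with human liver microsomes and NADPH, each 0.5 mg/mL final.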

[6] = p53 small molecule agonists, cell-based qHTS assay with rat liver microsomes (AID 1963578)
Outline: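 Cells carrying a p53 response element–beta-lactamase reporter were plated and rested 5 h, then dosed with compound in DMSO plus rat liver microsomes and NADPH, each at 0.5 mg/mL final. After 16 h at 37 C, LiveBLAzer substrate was added for 2 h.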

[7] = p53 small molecule agonists, cell-based qHTS assay with human liver microsomes: qHTS cell viability counter screen (AID 1963579); also: nearly all actives have a fitted effect of over 45% in size; also: potency is read from the fitted curve at half-maximal effect
Outline: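 Cytotoxicity counter screen: p53RE-bla, 4,000 cells/well; 5 h settle, 37 C/5% CO2; cpd + HLM 0.5 mg/mL + NADPH 0.5 mg/mL (final); 16 h, 37 C; CellTiter-Glo, 30 min RT, luminescence.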

[8] = p53 small molecule agonists, cell-based qHTS assay with rat liver microsomes: qHTS cell viability counter screen (AID 1963580); also: nearly all actives have a fitted effect of over 45% in size; also: potency is read from the fitted curve at half-maximal effect
Outline: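 After the beta-lactamase ratio was read, CellTiter-Glo was added to the same wells and luminescence measured at 30 min; cells had been treated 16 h at 37 C with compounds, rat liver microsomes and NADPH (0.5 mg/mL final each).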

[9] = p53 small molecule agonists, cell-based qHTS assay: qHTS cell viability counter screen (AID 1963581); also: nearly all actives have a fitted effect of over 45% in size; also: potency is read from the fitted curve at half-maximal effect
Outline: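 Viability was counter-screened in parallel with the p53 agonist reporter by measuring intracellular ATP luminescence in the same HCT-116 p53RE-bla wells after 16 h compound treatment at 37 C.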

[10] = p53 small molecule agonists, cell-based qHTS assay (AID 1963582; active = well fitted activation curve with a large enough effect in the signal ratio in the repeat runs, not every such curve was filed as active; the % refers to the signal ratio)
Outline: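 Cells carrying a p53-responsive bla reporter are treated with test compounds for 16 h at 37 C; beta-lactamase activity is then detected with LiveBLAzer B/G FRET substrate after 2 h at room temperature.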

[11] = molecular target: 5-hydroxytryptamine receptor 2A (Homo sapiens) (UniProt P28223); experiment: 5-hydroxytryptamine receptor 2A (HTR2A) small molecule antagonists, cell-based qHTS assay (AID 1963586); also: nearly all actives have a fitted effect of over 45% in size; also: potency is read from the fitted curve at half-maximal effect
Outline: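 CHO cells stably expressing human HTR2A were plated for 18 h at 37 C, then loaded with calcium dye for 1 h. Compounds were preincubated 5 min at room temperature before DOI (4 nM solution) was added. Kinetic fluorescence was read for 3 min.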

[12] = molecular target: 5-hydroxytryptamine receptor 2A (Homo sapiens) (UniProt P28223); experiment: 5-hydroxytryptamine receptor 2A (HTR2A) small molecule agonists, cell-based qHTS assay (AID 1963587); also: nearly all actives have a fitted effect of over 30% in size
Outline: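 CHO cells stably expressing human HTR2A, plated 18 h, loaded with calcium dye 1 h at 37 C. Agonist mode: compounds added and intracellular calcium fluorescence recorded kinetically for 2 min at 1 sec intervals.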

[13] = molecular target: Muscarinic acetylcholine receptor M1 (Homo sapiens) (UniProt P11229); experiment: Cholinergic receptor muscarinic 1 (CHRM1) small molecule antagonists, cell-based qHTS assay (AID 1963588); also: nearly all actives have a fitted effect of over 40% in size; also: potency is read from the fitted curve at half-maximal effect
Outline: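 Compounds were tested at 15 concentrations in three independent runs. Dye-loaded CHRM1-CHO cells were exposed 5 min at room temperature before stimulation by acetylcholine added at 50nM. Intracellular calcium was read kinetically on FDSS for 3 min.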

[14] = molecular target: Muscarinic acetylcholine receptor M1 (Homo sapiens) (UniProt P11229); experiment: Cholinergic receptor muscarinic 1 (CHRM1) small molecule agonists, cell-based qHTS assay (AID 1963589); also: nearly all actives have a fitted effect of over 35% in size
Outline: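 Cells were plated and incubated 18 h at 37 C/5% CO2, loaded with calcium dye for 1 h at 37 C, then treated with compounds in DMSO. Fluorescence was recorded kinetically at 1 sec intervals.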

[15] = cAMP Responsive Elements (CRE) small molecule agonists, cell-based qHTS assay (AID 1963590)
Outline: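 Cells carrying a CRE-driven beta-lactamase reporter (HEK 293T) are seeded, incubated overnight (18 h), and treated with test compounds for 3 h at 37 C; reporter activity is then detected with a FRET substrate after 2 h at room temperature.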

[16] = cAMP Responsive Elements (CRE) small molecule antagonists, cell-based qHTS assay (AID 1963591; active = well fitted inhibition curve with a large enough effect in the signal ratio in the repeat runs, not every such curve was filed as active; the % refers to the signal ratio; also: potency is read from the fitted curve at half-maximal effect)
Outline: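 Cells (CRE-bla HEK 293T, DMEM with 10% dialyzed FBS and 25 mM HEPES) are seeded and incubated 18 h. Compounds are added with NKH477 agonist at 0.25 uM final for 3 h, then FRET substrate for 2 h.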

[17] = molecular target: Beta-2 adrenergic receptor (Homo sapiens) (UniProt P07550); experiment: Adrenergic beta2 receptor (ADRB2) small molecule agonists, cell-based qHTS assay (AID 1963593);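 also: CHO cells stably overexpressing human ADRB2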
Outline: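 CHO cells stably over-expressing ADRB2 were plated overnight at 37C, then dosed with compounds plus a stimulation mix containing 100uM IBMX and 25uM Ro-20-1724 for 0.5hr at room temperature. cAMP was measured by HTRF competition, 1hr.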

[18] = molecular target: Beta-2 adrenergic receptor (Homo sapiens) (UniProt P07550); experiment: Adrenergic beta2 receptor (ADRB2) small molecule antagonists, cell-based qHTS assay (AID 1963592); also: series mostly up to about 92 µM; nearly all actives have a fitted effect of over 50% in size
Outline: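 Assay format: CHO-ADRB2 cells, 18-20hr seeding at 37C/5% CO2, then compound plus 1nM isoproterenol agonist mix for 0.5hr RT. Homogeneous time-resolved fluorescence cAMP detection after 1hr, expressed as 665/615 nm ratio.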

[19] = molecular target: D(2) dopamine receptor (Homo sapiens) (UniProt P14416); experiment: Dopamine D2 receptor (DRD2) small molecule agonists, cell-based qHTS assay (AID 1963594); also: nearly all actives have a fitted effect of over 35% in size
Outline: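 HEK293 cells stably expressing human DRD2, pre-treated with PDE inhibitor Ro20-1724 (0.1 mM final) and compound 10 min at room temperature, then stimulated with NKH477 (200nM […]) for 30 min. cAMP read by HTRF (665/620 nm).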

[20] = molecular target: D(2) dopamine receptor (Homo sapiens) (UniProt P14416); experiment: Dopamine D2 receptor (DRD2) small molecule antagonists, cell-based qHTS assay (AID 1963595; active = well fitted inhibition curve with a large enough effect in the signal ratio in the repeat runs, with a control signal flat; the % refers to the signal ratio)
Outline: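 Readout: HTRF cAMP, cAMP-d2 competing with cellular cAMP for anti-cAMP cryptate, read after 1 h. Cells: DRD2-HEK293. Conditions: 0.1 mM Ro20-1724, 12 nM quinpirole, 200 nM NKH477, 30 min RT.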

Sequence of Muscarinic acetylcholine receptor M1 (Homo sapiens) (P11229 whole entry, looked up): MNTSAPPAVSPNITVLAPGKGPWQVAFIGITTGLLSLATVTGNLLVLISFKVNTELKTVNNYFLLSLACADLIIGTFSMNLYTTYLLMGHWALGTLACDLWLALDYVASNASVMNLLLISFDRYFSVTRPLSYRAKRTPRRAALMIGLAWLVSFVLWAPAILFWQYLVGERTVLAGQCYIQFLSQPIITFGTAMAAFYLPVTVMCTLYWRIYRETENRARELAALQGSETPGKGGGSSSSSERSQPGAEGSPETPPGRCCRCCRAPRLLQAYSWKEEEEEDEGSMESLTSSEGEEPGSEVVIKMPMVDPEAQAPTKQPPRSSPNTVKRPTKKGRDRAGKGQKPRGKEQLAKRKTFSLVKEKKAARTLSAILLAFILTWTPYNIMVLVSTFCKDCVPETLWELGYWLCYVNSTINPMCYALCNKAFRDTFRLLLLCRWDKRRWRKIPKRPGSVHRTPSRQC
Sequence of 5-hydroxytryptamine receptor 2A (Homo sapiens) (P28223 whole entry, looked up): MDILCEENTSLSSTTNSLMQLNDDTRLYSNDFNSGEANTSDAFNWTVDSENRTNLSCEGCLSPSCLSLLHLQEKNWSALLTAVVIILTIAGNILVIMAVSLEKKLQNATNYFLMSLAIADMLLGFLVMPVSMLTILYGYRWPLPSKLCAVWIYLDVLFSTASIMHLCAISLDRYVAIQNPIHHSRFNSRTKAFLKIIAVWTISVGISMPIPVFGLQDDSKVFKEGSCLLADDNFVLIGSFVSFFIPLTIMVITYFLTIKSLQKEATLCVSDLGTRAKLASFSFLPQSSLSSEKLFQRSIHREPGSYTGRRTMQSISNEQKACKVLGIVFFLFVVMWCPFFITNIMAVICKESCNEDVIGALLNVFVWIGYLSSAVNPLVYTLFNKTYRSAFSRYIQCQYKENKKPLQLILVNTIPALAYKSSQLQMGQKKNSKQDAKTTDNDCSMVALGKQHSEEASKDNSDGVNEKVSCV
Sequence of D(2) dopamine receptor (Homo sapiens) (P14416 whole entry, looked up): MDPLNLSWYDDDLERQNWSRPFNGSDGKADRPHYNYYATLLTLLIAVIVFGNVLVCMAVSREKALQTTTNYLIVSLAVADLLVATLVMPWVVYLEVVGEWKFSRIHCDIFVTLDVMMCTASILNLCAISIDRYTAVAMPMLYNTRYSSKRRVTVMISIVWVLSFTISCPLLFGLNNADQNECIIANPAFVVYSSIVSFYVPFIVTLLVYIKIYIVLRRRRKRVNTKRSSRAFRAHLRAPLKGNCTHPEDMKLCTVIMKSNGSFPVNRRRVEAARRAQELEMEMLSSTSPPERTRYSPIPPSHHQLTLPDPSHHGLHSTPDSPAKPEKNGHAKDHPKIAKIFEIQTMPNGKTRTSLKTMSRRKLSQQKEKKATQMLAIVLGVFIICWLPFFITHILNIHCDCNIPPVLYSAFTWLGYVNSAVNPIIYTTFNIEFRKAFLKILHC
Sequence of Beta-2 adrenergic receptor (Homo sapiens) (P07550 whole entry, looked up): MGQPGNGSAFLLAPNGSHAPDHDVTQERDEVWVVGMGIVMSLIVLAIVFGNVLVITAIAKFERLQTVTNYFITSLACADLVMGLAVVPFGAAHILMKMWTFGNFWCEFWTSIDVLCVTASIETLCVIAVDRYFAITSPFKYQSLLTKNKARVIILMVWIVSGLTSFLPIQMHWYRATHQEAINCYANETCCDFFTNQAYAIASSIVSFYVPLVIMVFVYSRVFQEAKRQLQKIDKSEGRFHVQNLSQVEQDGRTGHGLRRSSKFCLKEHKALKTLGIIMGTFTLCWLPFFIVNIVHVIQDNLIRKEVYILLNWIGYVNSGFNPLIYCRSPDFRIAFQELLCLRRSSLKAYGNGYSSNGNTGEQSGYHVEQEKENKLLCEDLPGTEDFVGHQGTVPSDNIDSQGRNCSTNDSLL
Sequence of Gonadotropin-releasing hormone receptor (Homo sapiens) (P30968 whole entry, looked up): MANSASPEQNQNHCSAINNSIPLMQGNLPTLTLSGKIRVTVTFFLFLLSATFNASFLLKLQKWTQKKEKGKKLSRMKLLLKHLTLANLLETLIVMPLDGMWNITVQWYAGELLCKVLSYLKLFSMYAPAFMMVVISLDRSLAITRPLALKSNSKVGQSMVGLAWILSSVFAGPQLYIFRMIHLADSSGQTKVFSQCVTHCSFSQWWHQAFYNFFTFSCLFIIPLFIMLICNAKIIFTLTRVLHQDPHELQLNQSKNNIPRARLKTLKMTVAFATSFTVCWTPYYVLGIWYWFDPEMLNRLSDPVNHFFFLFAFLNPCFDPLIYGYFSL

SMILES	Potency [1]	Potency [2]	Potency [3]	Potency [4]	Potency [5]	Potency [6]	Potency [7]	Potency [8]	Potency [9]	Potency [10]	Potency [11]	Potency [12]	Potency [13]	Potency [14]	Potency [15]	Potency [16]	Potency [17]	Potency [18]	Potency [19]	Potency [20]
CCCCCCCC(=O)OCCCCCC	inactive	inactive	inactive	inactive	inactive	inactive	inactive	inactive	inactive	inactive	inactive	inactive	inactive	inactive	inactive	inactive	inactive			
CC(C)(O)Cc1ccccc1	inactive	inactive	inactive	inactive	inactive	inactive	inactive	inactive		inactive	inactive	inactive	inactive	inactive	inactive	inactive	inactive	inactive	inactive	inactive
CSCCC=O	inactive	inactive	inactive	inactive	inactive	inactive	inactive	inactive	inactive	inactive	inactive	inactive	inactive	inactive	inactive	inactive	inactive	inactive	inactive	inactive
CCCCCCCCS(=O)(=O)Cl	inactive	inactive	inactive	inactive	inactive	inactive	inactive	inactive	inactive	inactive	inactive	inactive	inactive	inactive	inactive		inactive	inactive	inactive	inactive
CCCCOC(=O)[C@H](C)O	inactive	inactive	inactive	inactive	inactive	inactive	inactive	inactive	inactive	inactive	inactive	inactive	inactive	inactive	inactive	inactive	inactive	inactive	inactive	inactive
CCCCC(CC)COC(=O)c1ccc(O)cc1 (stereo unspecified)	27.2 µM (active) and 30.6 µM (active)	inactive	inactive	inactive	inactive	inactive	40.8 µM (active)	45.8 µM (active)	40.6 µM (active)		37.5 µM (active)	inactive	inactive	inactive		40.3 µM (active)	inactive	inactive	inactive	inactive
O=C1OC(=O)c2ccccc21	inactive	inactive	inactive	inactive	inactive	inactive	inactive	inactive	inactive	inactive	inactive	inactive	inactive	inactive	inactive	inactive	inactive	inactive	inactive	inactive
c1ccc(SCCSc2ccccc2)cc1	inactive	12.1 µM (active)	inactive	inactive	inactive	inactive	inactive	inactive	inactive	inactive	inactive	inactive	inactive	inactive	inactive	inactive		inactive	inactive	inactive
O=C(O)CC(=O)O	inactive	inactive	inactive	inactive	inactive	inactive	inactive	inactive	inactive	inactive	inactive	inactive	inactive	inactive	inactive	inactive			inactive	inactive
OCC#CCO	inactive	inactive	inactive	inactive	inactive	inactive	inactive	inactive	inactive	inactive	inactive	inactive	17 µM (active) and inactive	inactive	inactive	inactive	inactive	inactive	inactive	inactive
C=CC(C)(CCC=C(C)C)OC=O (stereo unspecified)	inactive	inactive	inactive	inactive	inactive	inactive	inactive	inactive		inactive	inactive	inactive	inactive	inactive		inactive	inactive	inactive	inactive	inactive
OCCCC1CCCCC1	inactive	inactive	inactive	inactive	inactive		inactive	inactive	inactive	inactive		inactive	inactive	inactive	inactive	inactive	inactive	inactive	inactive	inactive
CC(C)(O)C#CC(C)(C)O	inactive	inactive	inactive	inactive			inactive	inactive	inactive	inactive	inactive		inactive	inactive	inactive	inactive		inactive	inactive	inactive
Nc1ccc(Cl)c(N)c1	inactive	inactive	inactive	inactive			inactive	inactive	inactive			inactive	inactive	inactive	inactive	inactive	inactive	inactive	inactive	
CC(C)=C1CC[C@@H](C)CC1=O	inactive	inactive	inactive	inactive	inactive	inactive		inactive	inactive	inactive	inactive	inactive	inactive	inactive	inactive	inactive	inactive	inactive	inactive	inactive
